These results are taken from publication PMC4336329 (PLoS ONE, 2015).

Structures are written as SMILES. The campaign covered roughly 310,000 compounds. About 14,000 (4.5%) showed an effect of 50% or more. Effects have a minus sign here. Shown is part of a subset that was picked to be rich in strong results.
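Also: peak tail current of the secondary pulse compared with the same well before compound.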

For this assay, the target named is human ether-à-go-go-related gene (hERG) potassium channel (human, UniProt Q12809). Kind of assay: primary screen, population patch clamp on CHO cells stably expressing hERG; higher = less effect of the substance.
Sequence of human ether-à-go-go-related gene (hERG) potassium channel (Q12809 whole entry, looked up): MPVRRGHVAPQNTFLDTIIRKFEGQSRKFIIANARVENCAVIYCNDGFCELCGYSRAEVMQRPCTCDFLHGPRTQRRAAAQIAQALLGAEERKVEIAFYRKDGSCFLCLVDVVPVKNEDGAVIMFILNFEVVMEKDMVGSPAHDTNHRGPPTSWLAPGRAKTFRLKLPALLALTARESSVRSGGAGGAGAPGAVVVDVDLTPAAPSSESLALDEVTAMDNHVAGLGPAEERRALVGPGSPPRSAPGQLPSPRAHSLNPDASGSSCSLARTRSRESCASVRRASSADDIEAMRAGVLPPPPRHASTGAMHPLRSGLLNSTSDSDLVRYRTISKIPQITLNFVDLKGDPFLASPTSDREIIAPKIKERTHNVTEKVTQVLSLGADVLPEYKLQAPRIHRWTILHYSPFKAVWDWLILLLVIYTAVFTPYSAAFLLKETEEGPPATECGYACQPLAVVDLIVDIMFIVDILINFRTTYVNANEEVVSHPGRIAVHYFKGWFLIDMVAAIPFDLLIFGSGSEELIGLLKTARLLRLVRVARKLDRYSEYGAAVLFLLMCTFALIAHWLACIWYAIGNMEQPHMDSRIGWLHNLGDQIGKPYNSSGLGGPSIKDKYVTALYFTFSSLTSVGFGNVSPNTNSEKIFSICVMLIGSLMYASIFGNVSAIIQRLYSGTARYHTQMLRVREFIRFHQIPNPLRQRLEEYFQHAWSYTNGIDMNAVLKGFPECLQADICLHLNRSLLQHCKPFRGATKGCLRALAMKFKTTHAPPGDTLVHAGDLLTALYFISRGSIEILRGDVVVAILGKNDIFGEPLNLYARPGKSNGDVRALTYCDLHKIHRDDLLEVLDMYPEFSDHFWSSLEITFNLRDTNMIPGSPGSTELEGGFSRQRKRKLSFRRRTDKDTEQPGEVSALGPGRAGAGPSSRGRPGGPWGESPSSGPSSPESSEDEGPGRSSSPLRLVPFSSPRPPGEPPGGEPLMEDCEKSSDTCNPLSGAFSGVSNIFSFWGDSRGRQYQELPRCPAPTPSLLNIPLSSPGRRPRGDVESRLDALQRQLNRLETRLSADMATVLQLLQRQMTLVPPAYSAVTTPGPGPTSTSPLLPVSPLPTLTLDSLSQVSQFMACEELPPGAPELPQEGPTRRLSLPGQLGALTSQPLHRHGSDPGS
Turning to `COC(=O)C(NS(=O)(=O)c1ccc(NC(C)=O)cc1)C(C)C` (centres unmarked), the “hERG current change (%, negative = inhibition) at 10uM” value is given as -0.58%.

For the compound `CCC(C)[C@H](NC(=O)N1CC(=O)Nc2ccccc21)C(=O)N[C@H](C(=O)O)c1ccccc1` (some centres unmarked), the “hERG current change (%, negative = inhibition) at 10uM” value is recorded as 7.19%.

Take `c1ccc(-c2ccccc2OCCN2CCCC2)cc1`: the “hERG current change (%, negative = inhibition) at 10uM” value stood at -26.6%.

As to `O=C(Nc1nc(-c2cc(Cl)sc2Cl)cs1)c1ccc(Br)s1`, the “hERG current change (%, negative = inhibition) at 10uM” value is on record as -6.05%.

For the compound `Cc1cccc(NC(=O)[C@H](Cc2ccccc2)NC(=O)[C@@H]2Cc3ccccc3CN2)c1`, the “hERG current change (%, negative = inhibition) at 10uM” value is listed as -0.0161%.

Consider `C=CCn1c(SCC(=O)Nc2ccc(OC)cc2)nnc1-c1cnccn1`, for which the “hERG current change (%, negative = inhibition) at 10uM” value worked out at -23.1%.

`Cc1cc(=O)oc(C)c1C(=O)NCCCN1CCN(c2ccccc2F)CC1`: the “hERG current change (%, negative = inhibition) at 10uM” value is listed as -40.4%.

With `COc1ccc2c(c1)c(CC(=O)Nc1ccc(C)cc1)c(C)n2C(=O)c1ccc(Cl)cc1`, the “hERG current change (%, negative = inhibition) at 10uM” value was -20.4%.

Take `CCOC(=O)C1(CCc2ccccc2)CCN(C(=O)c2occc2C)CC1`: the “hERG current change (%, negative = inhibition) at 10uM” value is -63.3%.

Turning to `Cc1ccc(-c2nn3nnnc3c3ccccc23)cc1`, the “hERG current change (%, negative = inhibition) at 10uM” value came to 14.3%.

Regarding `COc1cc2c(cc1OC)CN(C(=S)Nc1ccccc1)CC2`, the “hERG current change (%, negative = inhibition) at 10uM” value is listed as -7.19%.

As for `CCOc1ccc(CN(C)CC(=O)NCc2ccc(F)cc2)cc1`, the “hERG current change (%, negative = inhibition) at 10uM” value is on record as -74%.

With `COc1cccc(C(=O)NCC(C)(C)SCc2ccc(F)cc2)c1`, the “hERG current change (%, negative = inhibition) at 10uM” value was -28.2%.

Consider `Cc1ccc(-c2cc(-c3ccccc3)cc(-c3ccccc3)[n+]2-c2ccc(C(=O)O)cc2)cc1.[O-][Cl+3]([O-])([O-])[O-]`, for which the “hERG current change (%, negative = inhibition) at 10uM” value is reported as 4.17%.

In the case of `Cc1occc1-c1nnc(SCC(=O)NCC2CCCO2)n1C` (centres unmarked), the “hERG current change (%, negative = inhibition) at 10uM” value stood at -2%.

On to `CSc1ccc(CCNC(=O)c2ccc(CS(=O)Cc3ccccc3Cl)o2)cc1` (centres unmarked), for which the “hERG current change (%, negative = inhibition) at 10uM” value stood at -2.87%.

On to `COc1ccc(OCc2cc(C(=O)N3CCN(C4CCCC4)CC3)no2)c(Cl)c1`, for which the “hERG current change (%, negative = inhibition) at 10uM” value amounted to -29.6%.

Take `COc1cccc(CN(C)C(=O)CCNC(=O)c2ccc(Br)cc2)c1`: the “hERG current change (%, negative = inhibition) at 10uM” value is on record as 0.786%.

For `Cc1ccc(NC(=O)c2cccc(N3C(=O)C4C5C=CC(C5)C4C3=O)c2)cc1C` (centres unmarked), the “hERG current change (%, negative = inhibition) at 10uM” value came to -7.07%.

On to `COc1ccccc1NC(=O)CN1CCC(c2nc3ccc(C)cc3[nH]2)CC1`, for which the “hERG current change (%, negative = inhibition) at 10uM” value is given as -57.7%.

Turning to `O=C(C1CCC1)N1CCN(S(=O)(=O)c2ccc([N+](=O)[O-])cc2)CC1`, the “hERG current change (%, negative = inhibition) at 10uM” value was -62.6%.

With `O=C(NC(=S)Nc1ccc(CN2CCOCC2)cc1)c1ccc([N+](=O)[O-])cc1`, the “hERG current change (%, negative = inhibition) at 10uM” value turned out to be -13%.

With `Cc1ccc(OCc2nc(-c3ccccn3)no2)c(Br)c1`, the “hERG current change (%, negative = inhibition) at 10uM” value was -22.5%.

`CCc1ccc(OCC(=O)N/N=C(\C)c2ccc3c(c2)OCCO3)cc1`: the “hERG current change (%, negative = inhibition) at 10uM” value is recorded as -21.5%.

For `Oc1oc(-c2ccccc2)nc1/C=N/c1nccs1`, the “hERG current change (%, negative = inhibition) at 10uM” value was 13.1%.

Consider `CC(C)Cn1c(SCC(=O)N2CCOCC2)nc2ccccc2c1=O`, for which the “hERG current change (%, negative = inhibition) at 10uM” value is reported as -5.9%.

For the compound `Cc1c(CN(C)C)c2c(n1Cc1ccccc1)C(=O)c1ccccc1-2.Cl`, the “hERG current change (%, negative = inhibition) at 10uM” value is -75.6%.

As for `CCN1CCc2c(sc(NC(=O)c3ccc(C(=O)c4ccccc4)cc3)c2C(N)=O)C1.Cl`, the “hERG current change (%, negative = inhibition) at 10uM” value is listed as -55.4%.

For `O=c1[nH]c(=O)n(C2OC(CO)C(O)C2O)cc1Br` (centres unmarked), the “hERG current change (%, negative = inhibition) at 10uM” value is 26.2%.

As for `Cc1cc(OCCCN2CCCC2)ccc1Cl`, the “hERG current change (%, negative = inhibition) at 10uM” value was -42.9%.

On to `CCC1CCCCN1C(=O)c1ccc(OC2CCN(Cc3ccccn3)CC2)cc1` (centres unmarked), for which the “hERG current change (%, negative = inhibition) at 10uM” value is given as 5.27%.

Consider `Cc1ccc2nc(C)cc(N/N=C/c3ccccc3O)c2c1`, for which the “hERG current change (%, negative = inhibition) at 10uM” value was 2.38%.

In the case of `O=C(O)COc1ccccc1Cc1ccccc1`, the “hERG current change (%, negative = inhibition) at 10uM” value was determined as 5.22%.

Turning to `Clc1ccc(OCCN2CCCCC2)c(Cl)c1.O=C(O)C(=O)O`, the “hERG current change (%, negative = inhibition) at 10uM” value is listed as -16.2%.

As to `c1ccc(CNc2nc3ccccc3n3cnnc23)nc1`, the “hERG current change (%, negative = inhibition) at 10uM” value was found to be 0.696%.

For `COCCOc1ccc(C(F)(F)F)cc1NC(=O)c1ccccc1`, the “hERG current change (%, negative = inhibition) at 10uM” value was -10.9%.

For the compound `O=C(CN1CCN(C(=O)c2cccc(S(=O)(=O)N3CCCC3)c2)CC1)Nc1ccc(F)cc1`, the “hERG current change (%, negative = inhibition) at 10uM” value is reported as -61.7%.

As to `COc1ccc(-c2oc3ccc(-c4cc(OC)c(OC)c(OC)c4)cc3c2-c2ccc(OC)cc2)cc1`, the “hERG current change (%, negative = inhibition) at 10uM” value is recorded as 13.6%.

With `CC[n+]1c(C)n(-c2ccccc2)c2ccc(NC(C)=O)cc21.[I-]`, the “hERG current change (%, negative = inhibition) at 10uM” value was 11%.

In the case of `COc1cccc(CNC(=O)CCC2CCCN(c3cc(C)nc(N)n3)C2)c1` (centres unmarked), the “hERG current change (%, negative = inhibition) at 10uM” value is on record as -63.5%.

Regarding `COc1ccc(CNC(=O)c2cccc(NC(=O)c3ccccc3)c2)cc1`, the “hERG current change (%, negative = inhibition) at 10uM” value was -71.5%.

With `COc1ccc(C(=O)N2CCN(c3nc(C4CC4)nc4sc(C)c(C)c34)CC2)cc1.Cl`, the “hERG current change (%, negative = inhibition) at 10uM” value was -23.8%.

Take `CN(CC(=O)Nc1c(Cl)cccc1Cl)C(=O)C1CCN(C(=O)Nc2ccccc2)CC1`: the “hERG current change (%, negative = inhibition) at 10uM” value was 11.5%.

Regarding `Cc1ccc(S(=O)(=O)N2CCN(C(=O)c3ccccn3)CC2)cc1`, the “hERG current change (%, negative = inhibition) at 10uM” value is recorded as 9.2%.

Turning to `Cc1nnc(C)n1/N=C/c1ccc(-c2ccccc2Cl)o1`, the “hERG current change (%, negative = inhibition) at 10uM” value amounted to -11.3%.

In the case of `Br.C=CCN1CCc2cc(O)c(O)cc2C(c2ccccc2)C1` (centres unmarked), the “hERG current change (%, negative = inhibition) at 10uM” value is -23.9%.

For the compound `CC(Sc1nncn1C)C(=O)Nc1ccc(S(N)(=O)=O)cc1` (centres unmarked), the “hERG current change (%, negative = inhibition) at 10uM” value is on record as 15.7%.

Consider `Clc1cccc(Cl)c1C1N2CCCN12` (centres unmarked), for which the “hERG current change (%, negative = inhibition) at 10uM” value was 11.4%.

With `CCCCOC(=O)NC1(C)CCS(=O)(=O)C1` (centres unmarked), the “hERG current change (%, negative = inhibition) at 10uM” value is reported as 27.1%.

Take `Cc1c(C(=O)Nc2ccc(S(=O)(=O)Nc3ncccn3)cc2)oc2ccc(Cl)cc12`: the “hERG current change (%, negative = inhibition) at 10uM” value is -17.4%.

For `Cc1ccc(NC2=NCCCS2)c(C)c1C`, the “hERG current change (%, negative = inhibition) at 10uM” value came out at -11.5%.

As to `COc1cc2cc(CN(CCc3cccc(C)c3)C(=S)NCCCN(C)C)c(=O)[nH]c2cc1OC`, the “hERG current change (%, negative = inhibition) at 10uM” value was -1.74%.

For `CCOc1cccc2sc(N(CCN(CC)CC)C(=O)c3ccc(S(=O)(=O)N4CCCC4)cc3)nc12.Cl`, the “hERG current change (%, negative = inhibition) at 10uM” value worked out at -24.2%.

With `O=C(NCc1ccc2c(c1)OCO2)c1ccc2c(=O)n(C3CCCC3)c(=O)[nH]c2c1`, the “hERG current change (%, negative = inhibition) at 10uM” value was 4.61%.

For `CCOc1ccccc1NC(=O)N1CCC(c2nc3ccc(C)cc3[nH]2)CC1`, the “hERG current change (%, negative = inhibition) at 10uM” value is on record as -55.5%.

In the case of `Cc1ccc(C(=O)NC(C(=O)NC2CCCC2)c2ccccc2)cc1` (centres unmarked), the “hERG current change (%, negative = inhibition) at 10uM” value is recorded as 15%.

With `O/N=C/c1ccc(OCc2ccccc2F)c(Cl)c1`, the “hERG current change (%, negative = inhibition) at 10uM” value is 2.95%.

Consider `N#Cc1cc(-c2ccccc2)nc(N2CCNCC2)n1`, for which the “hERG current change (%, negative = inhibition) at 10uM” value is given as -11.3%.

With `O=C(O)c1ccc(NS(=O)(=O)c2cc(C(=O)O)ccc2Br)cc1`, the “hERG current change (%, negative = inhibition) at 10uM” value is listed as 17%.

On to `Cc1cc(N2CCCC(C(=O)Nc3ccc4c(c3)CCC4)C2)n2ncnc2n1` (centres unmarked), for which the “hERG current change (%, negative = inhibition) at 10uM” value is recorded as -57.2%.

Turning to `COc1ccc(CN(Cc2cccnc2)C(=S)NCCc2ccccc2)cc1OC.O=C(O)C(=O)O`, the “hERG current change (%, negative = inhibition) at 10uM” value is listed as -50.5%.

Consider `COc1cc(OC)cc(OC(=O)C2CCN(C(=O)c3ccc(F)cc3)CC2)c1`, for which the “hERG current change (%, negative = inhibition) at 10uM” value is listed as -7.47%.
